Measurements reported in PubChem BioAssay (NCATS).
Results filed as inconclusive are left out. Calls of active or inactive are those of the source. Unless noted, calls come from the whole dose curve; as a rule, active = well fitted curve in the direction sought with a large enough effect; inconclusive = small, poorly fitted or top-dose-only effect, or another doubt; inactive = no such curve, though single readings can be large; an effect the other way counts as inactive or inconclusive.

Key:
[1] = qHTS Assay for Identification of Small Molecule Inducers of Hypoxia Response (AID 2120; active = well fitted curve in the direction sought with a large enough effect in the signal ratio, with a control signal flat, not every such curve was filed as active; the % refers to the signal ratio)
Outline: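 Cell-based qHTS for reporter induction: hypoxia response element controlled beta-lactamase in ME-180 cells. Compounds incubated 17 h at 37 degrees C; activity from blue/green (460/530 nm) ratio, inducers ranked by AC50.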

[2] = biological target: Ferritin light chain (Equus caballus) (UniProt P02791); experiment: qHTS Validation Assay for Identification of Novel General Anesthetics (AID 2323); note: series mostly up to about 77 µM
Outline: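 Competitive displacement of profluorescent 1-aminoanthracene (1-AMA, 50% saturated solution in PBS) from 10 uM horse-spleen apoferritin. Compounds incubated 10 min at room temperature; fluorescence read at 380 nm excitation/535 nm emission, normalized to free 1-AMA and complex, fitted with four-parameter Hill equation.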

[3] = biological target: ATP-dependent DNA helicase Q1 (Homo sapiens) (UniProt P46063); experiment: qHTS Validation Assay for Inhibitors of RecQ-Like Dna Helicase 1 (RECQ1) (AID 2353)
Outline: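 RECQ1T1 50 nM; forked duplex (20 bp + 30-nt ss tails) 200 nM, ATP 2 mM final; pH 8.0, 2 mM MgCl2, 2.5 ug/ml poly(dI-dC); 15 min compound preincubation; discontinuous kinetic read over 2 h at RT.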

[4] = biological target: RecQ-like DNA helicase BLM (Homo sapiens) (UniProt P54132); experiment: qHTS Validation Assay for Inhibitors of Bloom's syndrome helicase (BLM) (AID 2364)
Outline: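 Forked 20-bp duplex substrate (200 nM, TAMRA/BHQ-2) plus 2 mM ATP added after 15 min compound preincubation with 50 nM enzyme, pH 8.0, poly(dI-dC) 2.5 ug/ml. Strand separation followed by fluorescence (525/598 nm) over 2 h, normalized to enzyme-free and DMSO controls.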

[5] = High Content Imaging Cell-Based qHTS for Inhibitors of the mTORC1 Signaling Pathway in MEF (Tsc2-/-, p53-/-) Cells (AID 2666);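 note: percent of cells scored positive for phospho-rpS6 Ser235/236 immunostaining by imaging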
Outline: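 Tsc2-/-, p53-/- MEFs (empty-vector stable) grown in DMEM + 10% FBS were exposed to compounds for 24 hrs at 37 degree Celsius, fixed, and stained with Alexa-488 anti-phospho-rpS6 Ser235/236 plus Hoechst. Imaging gave the percentage of positive cells per well.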

[6] = High Content Imaging Cell-Based qHTS for Inhibitors of the mTORC1 Signaling Pathway in MEF Cells (AID 2667);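 note: Tsc2-/- p53-/- MEFs stably re-expressing wild-type Tsc2 exposed 24 h; series mostly up to about 38 µM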
Outline: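 Tsc2-/-, p53-/- MEFs stably re-expressing WT Tsc2, grown in DMEM + 10% FBS, were treated with compounds for 24 hrs at 37 degree Celsius, fixed, and stained with Alexa-488 phospho-rpS6 Ser235/236 antibody plus Hoechst; results given as % positive cells.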

[7] = Cytometry Cell-Based qHTS for Inhibitors of the mTORC1 Signaling Pathway in MEF cells (AID 2668);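 note: Tsc2-/- p53-/- mouse embryonic fibroblasts stably re-expressing wild-type Tsc2; percent cells positive for phospho-rpS6 Ser235/236 relative to propidium iodide stain; series mostly up to about 38 µM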
Outline: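 WT MEFs (Tsc2-/-, p53-/- stably re-expressing WT Tsc2) in DMEM + 10% FBS received compounds 24 hrs after plating, for 24 hrs at 37 degree Celsius. Fixed cells stained with Alexa-488 anti-phospho-rpS6 Ser235/236 and propidium iodide; laser-scanning cytometry read-out.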

[8] = biological target: Ubiquitin carboxyl-terminal hydrolase 2 (Homo sapiens) (UniProt O75604); experiment: qHTS Validation Assay for Inhibitors of Ubiquitin-specific Protease USP2a Using CHOP2 as the Reporter (AID 463106)
Outline: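 Readout was coupled fluorescence (Ex 485/Em 531 nm), read 60 min after adding 25 nM final Ub-CHOP2 and 25 nM reporter substrate. Beforehand, 10 nM final USP2 core had 30 min at RT with compound in pH 8.0 buffer. Curves were fitted after normalization to NEM and flagged for artifacts using time-zero reads.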

[9] = biological target: DNA polymerase III PolC-type (Bacillus subtilis (strain 168)) (UniProt P13267); experiment: qHTS Validation Assay for the Inhibitors of DNA Replication in Gram-Positive Bacteria (AID 485295);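 note: PicoGreen fluorescence of double-stranded DNA made on primed circular M13 template; series mostly up to about 57 µM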
Outline: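 Reconstituted B. subtilis holoenzyme (Pol III, beta clamp, SSB, primase) was preincubated with compound at room temperature, then given single-stranded circular M13Gori plus dNTPs and NTPs. EDTA-containing PicoGreen stopped the reaction, and dsDNA product was read by fluorescence.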

[10] = biological target: Tumor susceptibility gene 101 protein (Homo sapiens) (UniProt Q99816); experiment: qHTS Validation Assay for Iinhibitors of HIV-1 Budding by Blocking the Interaction of PTAP/TSG101 (AID 485342; calls by dose curve)
Outline: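 Tsg101 binding domain (10 uM final) in pH 7.5 HEPES/NaCl/Tween 20/EDTA/TCEP buffer was mixed with pin-transferred compounds, then FITC-labeled PTAP peptide (50 nM final) was added; after 20 min at r.t., fluorescence polarization was read.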

[11] = biological target: ATP-dependent 6-phosphofructokinase (Trypanosoma brucei brucei) (UniProt O15648); experiment: qHTS Validation Assay to Find Inhibitors of T. brucei phosphofructokinase (AID 485368); note: potency is the fitted concentration of half-maximal effect
Outline: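 Luminescent ADP detection measures PFK turnover of fructose-6-phosphate (0.5 mM) with ATP (0.1 mM) at pH 8.0. Reaction runs 45 min at room temperature with 1.25 nM enzyme; inhibitors tested as titrations up to 57 uM.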

[12] = Cytometric Cell-Based qHTS for Inhibitors of the mTORC1 Signaling Pathway in MEF (Tsc2-/-, p53-/-) Cells (AID 2660);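 note: percent of cells above a phospho-rpS6 to PI ratio cutoff in each well; series mostly up to about 38 µM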
Outline: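 Tsc2-/-, p53-/- MEFs (empty vector) exposed to compound 24 h at 37 C, fixed, stained with Alexa-488 anti-phospho-rpS6 Ser235/236 and propidium iodide. Acumen laser scanning; phospho-S6/PI ratio thresholded against 7.5 nM rapamycin, reported as % positive cells.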

[13] = biological target: Beta-2 adrenergic receptor (Homo sapiens) (UniProt P07550); experiment: qHTS validation assay of beta-arrestin-biased ligands of beta2-adrenergic receptor (AID 485366)
Outline: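 qHTS, Tango cells, 1500 cells/well, DMEM + 1% FBS. Cpd 18 hr at 37 degrees C. Luciferin/ATP/CoA detection mix, 15 min RT, luminescence read. %Activity from corrected signal; CRC fit, curve class.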

[14] = Validation screen for small molecules that induce DNA re-replication in MCF 10A normal breast cells (AID 463097); note: nearly all actives have a fitted effect of over 60% in size
Outline: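 Readout: Hoechst nuclear fluorescence intensity, 405 ex / 500-530 em, by scanning plate imager; re-replication scored as increase in nuclei with elevated DNA content. Cells exposed to compound 48 hr, 37 C, 5% CO2 beforehand.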

[15] = Quantitative high throughput screen for delayed death inhibitors of the malarial parasite plastid, 96 hour incubation (AID 488745);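 note: luciferase-expressing P. falciparum in erythrocytes at 2% hematocrit and 0.1% parasitemia; series mostly up to about 29 µM; nearly all actives have a fitted effect of over 70% in size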
Outline: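 Readout is firefly luciferase luminescence from an integrated reporter in P. falciparum; lower signal marks inhibited growth. Cultures at 2% hematocrit and 0.1% parasitemia were treated with compound across two generations (96 h, 37 C, 5% CO2).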

[16] = Quantitative high throughput screen for delayed death inhibitors of the malarial parasite plastid, 48 hour incubation (AID 488752); note: nearly all actives have a fitted effect of over 65% in size
Outline: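 First, compound was pinned into RPMI 1640 medium containing 0.5% Albumax. Next, reporter-parasite-infected erythrocytes were added to 2% hematocrit and 0.1% parasitemia. After 48 h at 37 C under 5% CO2, luciferase detection reagent was added and luminescence read.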

[17] = qHTS Validation Assay to Find Inhibitors of Chronic Active B-Cell Receptor Signaling (AID 485345; active = well fitted curve in the direction sought with a large enough effect in the main read-out, with a control signal flat, not every such curve was filed as active)
Outline: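 Read-out: ratio of filter-corrected green (IkappaBalpha fusion) to red (native) luciferase signal in doxycycline-induced TMD8 cells after 4 h at 37C. Titration spanned 46 uM–3 nM; Data were normalised to basal cells and 10 uM MG-132 wells.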

[18] = qHTS Assay for Modulators of Human Peripheral Myelin Protein 22 (PMP22) Expression/Activity (AID 1967; active = well fitted curve in the direction sought with a large enough effect in the signal ratio; the % refers to the signal ratio)
Outline: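 MSC80 mouse Schwann cells stably carrying Pmp22 promoter–green click beetle luciferase plus EF-alpha–red luciferase control were dosed for 24h at 37 °C. Dual-colour luminescence was filter-overlap corrected; %Activity came from green/red ratio versus untreated cells.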

Measured: Potency

Chain of Ubiquitin carboxyl-terminal hydrolase 2 (Homo sapiens) (O75604 whole entry, looked up): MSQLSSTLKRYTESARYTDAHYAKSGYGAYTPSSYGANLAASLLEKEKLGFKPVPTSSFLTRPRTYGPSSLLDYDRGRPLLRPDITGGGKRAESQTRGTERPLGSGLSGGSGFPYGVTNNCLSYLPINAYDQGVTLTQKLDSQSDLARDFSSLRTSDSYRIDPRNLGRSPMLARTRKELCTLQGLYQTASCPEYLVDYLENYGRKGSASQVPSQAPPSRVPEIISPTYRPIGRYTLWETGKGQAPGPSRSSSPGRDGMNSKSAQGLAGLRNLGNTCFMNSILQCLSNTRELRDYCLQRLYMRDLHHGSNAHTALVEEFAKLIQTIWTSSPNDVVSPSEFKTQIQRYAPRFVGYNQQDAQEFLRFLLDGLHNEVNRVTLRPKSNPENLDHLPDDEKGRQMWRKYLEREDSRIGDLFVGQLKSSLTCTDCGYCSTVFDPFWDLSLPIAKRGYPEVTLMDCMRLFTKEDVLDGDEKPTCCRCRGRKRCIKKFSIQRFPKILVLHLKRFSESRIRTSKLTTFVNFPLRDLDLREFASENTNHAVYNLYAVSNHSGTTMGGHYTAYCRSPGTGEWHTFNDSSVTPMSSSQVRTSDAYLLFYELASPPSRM
Chain of Tumor susceptibility gene 101 protein (Homo sapiens) (Q99816 whole entry, looked up, the tested form may be a part): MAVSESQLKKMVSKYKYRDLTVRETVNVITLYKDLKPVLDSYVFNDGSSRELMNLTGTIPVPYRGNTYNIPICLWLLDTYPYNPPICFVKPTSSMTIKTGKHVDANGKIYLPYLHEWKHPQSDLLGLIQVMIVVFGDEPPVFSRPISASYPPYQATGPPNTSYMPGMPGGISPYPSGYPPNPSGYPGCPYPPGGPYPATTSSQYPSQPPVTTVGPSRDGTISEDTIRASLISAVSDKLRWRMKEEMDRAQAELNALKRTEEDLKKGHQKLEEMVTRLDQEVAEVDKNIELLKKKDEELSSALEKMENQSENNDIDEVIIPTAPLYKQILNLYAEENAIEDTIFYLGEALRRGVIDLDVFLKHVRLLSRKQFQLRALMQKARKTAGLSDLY
Chain of Beta-2 adrenergic receptor (Homo sapiens) (P07550 whole entry, looked up): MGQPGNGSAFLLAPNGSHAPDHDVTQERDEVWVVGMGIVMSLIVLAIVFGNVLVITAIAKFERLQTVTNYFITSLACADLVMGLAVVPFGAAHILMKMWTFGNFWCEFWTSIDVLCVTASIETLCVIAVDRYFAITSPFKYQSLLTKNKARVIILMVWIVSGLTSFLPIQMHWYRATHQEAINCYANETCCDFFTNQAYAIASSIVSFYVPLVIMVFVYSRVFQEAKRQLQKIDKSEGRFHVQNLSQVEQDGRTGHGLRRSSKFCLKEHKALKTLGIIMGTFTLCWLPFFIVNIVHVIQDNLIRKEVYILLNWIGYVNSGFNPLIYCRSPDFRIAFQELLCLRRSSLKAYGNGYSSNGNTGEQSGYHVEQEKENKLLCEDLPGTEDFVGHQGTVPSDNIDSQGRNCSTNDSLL
Chain of Ferritin light chain (Equus caballus) (P02791 2-175 limits assumed): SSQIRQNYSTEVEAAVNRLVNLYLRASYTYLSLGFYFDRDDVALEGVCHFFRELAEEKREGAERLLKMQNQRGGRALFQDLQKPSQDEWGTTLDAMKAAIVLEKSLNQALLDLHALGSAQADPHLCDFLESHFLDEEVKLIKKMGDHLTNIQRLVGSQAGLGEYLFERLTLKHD
Chain of RecQ-like DNA helicase BLM (Homo sapiens) (P54132 whole entry, looked up): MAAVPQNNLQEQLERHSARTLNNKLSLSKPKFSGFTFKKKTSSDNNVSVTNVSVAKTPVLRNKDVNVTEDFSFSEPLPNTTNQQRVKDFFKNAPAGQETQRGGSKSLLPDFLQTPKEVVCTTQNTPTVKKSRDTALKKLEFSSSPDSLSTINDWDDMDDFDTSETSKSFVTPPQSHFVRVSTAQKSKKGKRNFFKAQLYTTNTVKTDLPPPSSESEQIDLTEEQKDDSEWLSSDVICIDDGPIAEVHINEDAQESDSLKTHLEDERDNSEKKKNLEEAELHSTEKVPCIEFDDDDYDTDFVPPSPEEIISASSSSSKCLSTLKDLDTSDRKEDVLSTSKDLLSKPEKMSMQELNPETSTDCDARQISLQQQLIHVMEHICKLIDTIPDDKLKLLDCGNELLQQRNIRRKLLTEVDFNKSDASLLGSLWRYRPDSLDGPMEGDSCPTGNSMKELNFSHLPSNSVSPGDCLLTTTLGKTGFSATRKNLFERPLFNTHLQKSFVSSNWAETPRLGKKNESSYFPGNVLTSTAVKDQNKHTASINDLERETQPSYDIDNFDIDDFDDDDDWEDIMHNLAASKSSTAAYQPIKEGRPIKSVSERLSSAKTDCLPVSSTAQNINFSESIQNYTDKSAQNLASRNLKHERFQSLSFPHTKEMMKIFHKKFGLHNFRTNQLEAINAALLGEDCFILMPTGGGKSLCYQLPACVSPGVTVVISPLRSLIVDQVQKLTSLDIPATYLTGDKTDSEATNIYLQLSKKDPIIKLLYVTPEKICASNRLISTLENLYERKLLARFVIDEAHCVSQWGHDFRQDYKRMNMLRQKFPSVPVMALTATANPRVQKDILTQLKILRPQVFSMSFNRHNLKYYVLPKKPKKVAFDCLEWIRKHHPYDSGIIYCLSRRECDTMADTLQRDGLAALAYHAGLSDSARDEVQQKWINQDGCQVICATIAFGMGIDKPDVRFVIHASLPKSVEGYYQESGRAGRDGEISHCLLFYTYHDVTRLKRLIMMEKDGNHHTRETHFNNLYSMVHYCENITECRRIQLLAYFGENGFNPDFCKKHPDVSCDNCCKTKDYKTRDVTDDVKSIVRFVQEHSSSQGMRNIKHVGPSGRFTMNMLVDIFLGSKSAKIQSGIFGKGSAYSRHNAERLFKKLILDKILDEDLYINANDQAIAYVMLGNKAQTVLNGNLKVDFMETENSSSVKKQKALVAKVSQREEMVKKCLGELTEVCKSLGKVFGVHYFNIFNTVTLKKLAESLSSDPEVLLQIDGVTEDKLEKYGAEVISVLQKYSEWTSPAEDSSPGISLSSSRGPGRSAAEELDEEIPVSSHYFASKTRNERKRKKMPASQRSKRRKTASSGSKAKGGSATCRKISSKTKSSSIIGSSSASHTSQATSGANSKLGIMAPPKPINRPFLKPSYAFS
Chain of ATP-dependent DNA helicase Q1 (Homo sapiens) (P46063 whole entry, looked up): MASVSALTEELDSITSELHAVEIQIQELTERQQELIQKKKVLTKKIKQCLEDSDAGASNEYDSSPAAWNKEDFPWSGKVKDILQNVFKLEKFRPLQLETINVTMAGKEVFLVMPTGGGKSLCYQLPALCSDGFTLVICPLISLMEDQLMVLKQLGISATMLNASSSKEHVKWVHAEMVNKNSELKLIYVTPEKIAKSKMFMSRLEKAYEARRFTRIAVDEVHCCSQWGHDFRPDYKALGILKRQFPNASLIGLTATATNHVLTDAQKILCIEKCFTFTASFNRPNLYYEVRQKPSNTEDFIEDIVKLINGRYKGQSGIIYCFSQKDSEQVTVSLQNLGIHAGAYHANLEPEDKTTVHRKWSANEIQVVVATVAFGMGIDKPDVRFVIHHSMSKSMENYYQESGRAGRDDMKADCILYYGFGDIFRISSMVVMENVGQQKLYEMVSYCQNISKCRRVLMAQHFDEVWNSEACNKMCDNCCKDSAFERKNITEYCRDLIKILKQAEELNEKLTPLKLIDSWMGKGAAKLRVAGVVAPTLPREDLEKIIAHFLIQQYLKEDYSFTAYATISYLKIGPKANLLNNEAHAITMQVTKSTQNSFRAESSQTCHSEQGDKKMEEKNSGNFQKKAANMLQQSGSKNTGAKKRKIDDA
Chain of ATP-dependent 6-phosphofructokinase (Trypanosoma brucei brucei) (O15648 whole entry, looked up): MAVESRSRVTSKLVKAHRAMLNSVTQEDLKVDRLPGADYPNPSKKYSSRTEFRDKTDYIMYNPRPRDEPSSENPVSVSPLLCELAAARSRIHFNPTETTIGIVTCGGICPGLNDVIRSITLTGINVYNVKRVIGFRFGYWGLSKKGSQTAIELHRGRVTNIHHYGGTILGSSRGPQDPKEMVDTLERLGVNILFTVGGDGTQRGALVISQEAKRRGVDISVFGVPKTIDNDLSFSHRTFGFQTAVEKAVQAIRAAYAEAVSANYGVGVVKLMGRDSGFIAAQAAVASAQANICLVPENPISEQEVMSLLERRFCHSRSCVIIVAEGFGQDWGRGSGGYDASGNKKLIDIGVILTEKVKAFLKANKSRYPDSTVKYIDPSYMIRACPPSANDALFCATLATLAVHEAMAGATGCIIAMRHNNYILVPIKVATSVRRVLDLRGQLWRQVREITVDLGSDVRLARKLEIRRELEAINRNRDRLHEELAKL

COc1cc(/C=C/C(=O)CC(=O)/C=C/c2ccc(O)c(OC)c2)ccc1O
inactive: [1]

Nc1nc2ccc([N+](=O)[O-])cc2s1
inactive: [1]

CN(C)c1ccc(N=NS(=O)(=O)O)cc1
inactive: [1]

CN1CCc2cccc3c2C1Cc1ccc(O)c(O)c1-3 (centres undefined)
inactive: [2] | [3] | [4] | [5] | [6] | [7] | [8] | [9] | [10]
active: [11] 12 µM

c1ccc2sc(SSc3nc4ccccc4s3)nc2c1
inactive: [1]

COc1cc2nc(N3CCN(C(=O)OCc4ccccc4)C(C(=O)NC(C)(C)C)C3)nc(N)c2cc1OC (centres undefined)
inactive: [2] | [3] | [4] | [12] | [5] | [8] | [9] | [10] | [13]

C#C[C@]1(O)CC[C@H]2[C@@H]3CCc4cc(O)ccc4[C@H]3CC[C@@]21C
inactive: [1]

Nc1ccc(O)c(C(=O)O)c1
inactive: [1]

OC[C@H]1O[C@@H](n2cnc3c(NC4CCCCC4)ncnc32)[C@H](O)[C@@H]1O
not listed: [1] | [10] | [11] | [12] | [13] | [17] | [18]
inactive: all other assays above

CCCn1c(=O)c2[nH]c(-c3ccc(OCC(=O)NCCN)cc3)nc2n(CCC)c1=O
not listed: [1] | [11] | [12] | [15] | [16] | [18]
inactive: all other assays above

O=C1O/C(=C/Br)CCC1c1cccc2ccccc12 (centres undefined)
inactive: [18] | [3] | [12] | [5] | [8] | [9] | [10] | [15] | [16]

O=C(O)CC[C@@H](C(=O)O)N1C(=O)c2ccccc2C1=O
not listed: [1] | [11] | [18]
inactive: all other assays above

COc1cccc(C(=O)NCCN2CCN(c3ccc(Cl)cc3)CC2)c1
not listed: [1] | [8] | [16] | [18]
inactive: all other assays above

NCCCS(=O)(=O)O
not listed: [1] | [11] | [14] | [15] | [18]
inactive: all other assays above
